Results from paper PMC11006913.

Columns and labels:
Assay in all cases: PBM; 200 nM protein, PBS
Conditions in all cases: dsDNA, one strand shown
NKX2-6 = target: T1, NKX2-6 (Homo sapiens, UniProt A6NCS4 118-204, F151L)
T1 sequence: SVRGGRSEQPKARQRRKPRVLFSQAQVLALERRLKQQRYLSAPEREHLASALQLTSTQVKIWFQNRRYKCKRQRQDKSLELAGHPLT

NKX3-2 [1] = target: NKX3-2 (Homo sapiens, UniProt P78367 192-278, P234S)
NKX3-2 [2] = target: NKX3-2 (Homo sapiens, UniProt P78367 192-278)
HOXC9 = HOXC9 (Homo sapiens, UniProt P31274 178-260, R222W)
Chain of HOXC9 (P31274 178-260 R222W): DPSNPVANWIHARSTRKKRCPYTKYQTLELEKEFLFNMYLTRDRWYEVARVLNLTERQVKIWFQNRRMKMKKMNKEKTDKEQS

HESX1 = HESX1 (Homo sapiens, UniProt Q9UBX0 95-180, F115L)
Chain of HESX1 (Q9UBX0 95-180 F115L): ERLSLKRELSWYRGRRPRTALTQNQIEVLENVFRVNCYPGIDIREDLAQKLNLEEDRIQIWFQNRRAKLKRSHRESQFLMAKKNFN

MSX2 = MSX2 (Homo sapiens, UniProt P35548 130-214, F161Y)
Chain of MSX2 (P35548 130-214 F161Y): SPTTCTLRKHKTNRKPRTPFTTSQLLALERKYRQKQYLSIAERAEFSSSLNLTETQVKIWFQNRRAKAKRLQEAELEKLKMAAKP

PAX4 = target: T2, PAX4 (Homo sapiens, UniProt O43316 9-242, R227W)
T2 sequence: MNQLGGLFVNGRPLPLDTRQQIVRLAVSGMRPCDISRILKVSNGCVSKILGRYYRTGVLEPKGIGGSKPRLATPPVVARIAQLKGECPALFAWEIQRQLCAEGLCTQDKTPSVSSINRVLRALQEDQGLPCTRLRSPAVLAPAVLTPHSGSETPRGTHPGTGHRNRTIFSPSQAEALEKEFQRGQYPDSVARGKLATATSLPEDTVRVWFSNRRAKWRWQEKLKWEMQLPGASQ

Chain of NKX3-2 (Homo sapiens, UniProt P78367 192-278) (P78367 192-278): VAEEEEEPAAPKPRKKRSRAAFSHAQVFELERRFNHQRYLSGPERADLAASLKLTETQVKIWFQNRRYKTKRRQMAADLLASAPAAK
Chain of NKX3-2 (Homo sapiens, UniProt P78367 192-278, P234S) (P78367 192-278 P234S): as the sequence (P78367 192-278) above, with P43S counted along it

CAAGTGTC
binding signal (NKX2-6): 10.6 upbm affinity estimate (log intensity, higher = more binding, comparable within an allelic series)

AAACACTT
binding signal (NKX2-6): 10.9 upbm affinity estimate (log intensity, higher = more binding, comparable within an allelic series)

AGAAGAGG
binding signal (NKX3-2 [1]): 11.6 upbm affinity estimate (log intensity, higher = more binding, comparable within an allelic series)
binding signal (NKX3-2 [2]): 11.7 upbm affinity estimate (log intensity, higher = more binding, comparable within an allelic series)

CCCCCAAA
binding signal (NKX3-2 [1]): 10.7 upbm affinity estimate (log intensity, higher = more binding, comparable within an allelic series)
binding signal (NKX3-2 [2]): 10.7 upbm affinity estimate (log intensity, higher = more binding, comparable within an allelic series)

ACAAGTGT
binding signal (NKX2-6): 10.6 upbm affinity estimate (log intensity, higher = more binding, comparable within an allelic series)

CCCACGGG
binding signal (NKX3-2 [1]): 10.3 upbm affinity estimate (log intensity, higher = more binding, comparable within an allelic series)
binding signal (NKX3-2 [2]): 10.3 upbm affinity estimate (log intensity, higher = more binding, comparable within an allelic series)

CACGGACC
binding signal (NKX3-2 [1]): 10.6 upbm affinity estimate (log intensity, higher = more binding, comparable within an allelic series)
binding signal (NKX3-2 [2]): 10.6 upbm affinity estimate (log intensity, higher = more binding, comparable within an allelic series)

AAACCGCG
binding signal (NKX3-2 [1]): 10.5 upbm affinity estimate (log intensity, higher = more binding, comparable within an allelic series)
binding signal (NKX3-2 [2]): 10.5 upbm affinity estimate (log intensity, higher = more binding, comparable within an allelic series)

CTCTTGCC
binding signal (NKX3-2 [1]): 11.4 upbm affinity estimate (log intensity, higher = more binding, comparable within an allelic series)
binding signal (NKX3-2 [2]): 11.5 upbm affinity estimate (log intensity, higher = more binding, comparable within an allelic series)

AAGTGTCT
binding signal (NKX2-6): 10.6 upbm affinity estimate (log intensity, higher = more binding, comparable within an allelic series)

CCTCTTAC
binding signal (NKX3-2 [1]): 12.1 upbm affinity estimate (log intensity, higher = more binding, comparable within an allelic series)
binding signal (NKX3-2 [2]): 12.2 upbm affinity estimate (log intensity, higher = more binding, comparable within an allelic series)

AAGTGCCA
binding signal (NKX3-2 [1]): 12.6 upbm affinity estimate (log intensity, higher = more binding, comparable within an allelic series)
binding signal (NKX3-2 [2]): 12.8 upbm affinity estimate (log intensity, higher = more binding, comparable within an allelic series)

ATAAAATC
binding signal (HOXC9): 11.1 upbm affinity estimate (log intensity, higher = more binding, comparable within an allelic series)

AAATTATT
binding signal (HESX1): 7.73 upbm affinity estimate (log intensity, higher = more binding, comparable within an allelic series)

GAGAGTAC
binding signal (NKX3-2 [1]): 12 upbm affinity estimate (log intensity, higher = more binding, comparable within an allelic series)
binding signal (NKX3-2 [2]): 12.1 upbm affinity estimate (log intensity, higher = more binding, comparable within an allelic series)

AATTACAA
binding signal (MSX2): 12.9 upbm affinity estimate (log intensity, higher = more binding, comparable within an allelic series)

AACACTTG
binding signal (NKX2-6): 10.8 upbm affinity estimate (log intensity, higher = more binding, comparable within an allelic series)

AAGAGTGG
binding signal (NKX3-2 [1]): 12.5 upbm affinity estimate (log intensity, higher = more binding, comparable within an allelic series)
binding signal (NKX3-2 [2]): 12.7 upbm affinity estimate (log intensity, higher = more binding, comparable within an allelic series)

ACACTTAC
binding signal (NKX2-6): 10.6 upbm affinity estimate (log intensity, higher = more binding, comparable within an allelic series)
binding signal (NKX3-2 [1]): 12.5 upbm affinity estimate (log intensity, higher = more binding, comparable within an allelic series)

AATAAATT
binding signal (HOXC9): 11.1 upbm affinity estimate (log intensity, higher = more binding, comparable within an allelic series)

ACGGTGTC
binding signal (NKX3-2 [1]): 10.6 upbm affinity estimate (log intensity, higher = more binding, comparable within an allelic series)
binding signal (NKX3-2 [2]): 10.6 upbm affinity estimate (log intensity, higher = more binding, comparable within an allelic series)

ATGCCGAC
binding signal (NKX3-2 [1]): 10.6 upbm affinity estimate (log intensity, higher = more binding, comparable within an allelic series)
binding signal (NKX3-2 [2]): 10.6 upbm affinity estimate (log intensity, higher = more binding, comparable within an allelic series)

ATTATTAG
binding signal (PAX4): 10.9 upbm affinity estimate (log intensity, higher = more binding, comparable within an allelic series)

CTAAAGGC
binding signal (NKX3-2 [1]): 10.5 upbm affinity estimate (log intensity, higher = more binding, comparable within an allelic series)
binding signal (NKX3-2 [2]): 10.6 upbm affinity estimate (log intensity, higher = more binding, comparable within an allelic series)

GGGCGGAA
binding signal (NKX3-2 [1]): 10.7 upbm affinity estimate (log intensity, higher = more binding, comparable within an allelic series)
binding signal (NKX3-2 [2]): 10.7 upbm affinity estimate (log intensity, higher = more binding, comparable within an allelic series)

AAGGGCCT
binding signal (NKX3-2 [1]): 11.9 upbm affinity estimate (log intensity, higher = more binding, comparable within an allelic series)
binding signal (NKX3-2 [2]): 12 upbm affinity estimate (log intensity, higher = more binding, comparable within an allelic series)

CCACTTCC
binding signal (NKX3-2 [1]): 12.6 upbm affinity estimate (log intensity, higher = more binding, comparable within an allelic series)
binding signal (NKX3-2 [2]): 12.7 upbm affinity estimate (log intensity, higher = more binding, comparable within an allelic series)

CCGAGTAC
binding signal (NKX3-2 [1]): 11.5 upbm affinity estimate (log intensity, higher = more binding, comparable within an allelic series)
binding signal (NKX3-2 [2]): 11.6 upbm affinity estimate (log intensity, higher = more binding, comparable within an allelic series)

AGGTTGTG
binding signal (NKX3-2 [1]): 10.7 upbm affinity estimate (log intensity, higher = more binding, comparable within an allelic series)
binding signal (NKX3-2 [2]): 10.7 upbm affinity estimate (log intensity, higher = more binding, comparable within an allelic series)

GGTGGTAC
binding signal (NKX3-2 [1]): 10.5 upbm affinity estimate (log intensity, higher = more binding, comparable within an allelic series)
binding signal (NKX3-2 [2]): 10.6 upbm affinity estimate (log intensity, higher = more binding, comparable within an allelic series)

ACGATCGA
binding signal (NKX3-2 [1]): 10.7 upbm affinity estimate (log intensity, higher = more binding, comparable within an allelic series)
binding signal (NKX3-2 [2]): 10.7 upbm affinity estimate (log intensity, higher = more binding, comparable within an allelic series)

AGTGGTCC
binding signal (NKX3-2 [1]): 11.9 upbm affinity estimate (log intensity, higher = more binding, comparable within an allelic series)
binding signal (NKX3-2 [2]): 11.9 upbm affinity estimate (log intensity, higher = more binding, comparable within an allelic series)

ATCCGAGC
binding signal (NKX3-2 [1]): 10.6 upbm affinity estimate (log intensity, higher = more binding, comparable within an allelic series)
binding signal (NKX3-2 [2]): 10.6 upbm affinity estimate (log intensity, higher = more binding, comparable within an allelic series)

AGCCTGGA
binding signal (NKX3-2 [1]): 10.6 upbm affinity estimate (log intensity, higher = more binding, comparable within an allelic series)
binding signal (NKX3-2 [2]): 10.6 upbm affinity estimate (log intensity, higher = more binding, comparable within an allelic series)

GAAGTGGC
binding signal (NKX3-2 [1]): 12.7 upbm affinity estimate (log intensity, higher = more binding, comparable within an allelic series)
binding signal (NKX3-2 [2]): 12.8 upbm affinity estimate (log intensity, higher = more binding, comparable within an allelic series)

GCCTGACC
binding signal (NKX3-2 [1]): 10.6 upbm affinity estimate (log intensity, higher = more binding, comparable within an allelic series)
binding signal (NKX3-2 [2]): 10.6 upbm affinity estimate (log intensity, higher = more binding, comparable within an allelic series)

CCACTCAG
binding signal (NKX3-2 [1]): 12.6 upbm affinity estimate (log intensity, higher = more binding, comparable within an allelic series)
binding signal (NKX3-2 [2]): 12.7 upbm affinity estimate (log intensity, higher = more binding, comparable within an allelic series)

ACCAACGC
binding signal (NKX3-2 [1]): 10.7 upbm affinity estimate (log intensity, higher = more binding, comparable within an allelic series)
binding signal (NKX3-2 [2]): 10.7 upbm affinity estimate (log intensity, higher = more binding, comparable within an allelic series)

GGTCAAAC
binding signal (NKX3-2 [1]): 10.5 upbm affinity estimate (log intensity, higher = more binding, comparable within an allelic series)
binding signal (NKX3-2 [2]): 10.5 upbm affinity estimate (log intensity, higher = more binding, comparable within an allelic series)
